PubChem BioAssay (NCI)
This is part of a sample that, as a whole, favours compounds with a hit. Of some 83,000 tested, about 20% had one in any assay.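 48-hour exposure, single concentration, 96-well plates; percent growth endpoint where 0 means no net growth. Active: below 10.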 A number with no mark means an inactive call. Calls of active or inactive are those of the source.

Assays:
Test in all cases: NCI-60 one-dose screen, 48 h (100 = growth as untreated, 0 = no growth, -100 = all killed)
Conditions in all cases: 10 µM unless noted
T-47D breast = tested on: T-47D breast
BT-549 breast = tested on: BT-549 breast
MDA-MB-435 melanoma = tested on: MDA-MB-435 melanoma
SW-620 colon = tested on: SW-620 colon
MCF7 breast = tested on: MCF7 breast
HCT-116 colon = tested on: HCT-116 colon
HCC-2998 colon = tested on: HCC-2998 colon
KM12 colon = tested on: KM12 colon

Structure (SMILES)	growth (T-47D breast)	growth (BT-549 breast)	growth (MDA-MB-435 melanoma)	growth (SW-620 colon)	growth (MCF7 breast)	growth (HCT-116 colon)	growth (HCC-2998 colon)	growth (KM12 colon)
COc1ccc(-c2csc(NC(=O)CSc3nc(-c4ccccc4)cc(=O)[nH]3)n2)cc1	15.1%	8.89% (active)	49.9%	93.5%	50.7%	35.8%	83.5%	73.9%
COC(=O)/C=C1/SC(=Nc2ccc(C)cc2)N(CCc2c[nH]c3ccc(O)cc23)C1=O	35%	9.38% (active)	14.9%	44.2%	18.6%	16.9%	46.7%	43.6%
O=[N+]([O-])c1ccc(-c2nc(N3CCOCC3)c3c4c(sc3n2)CCCC4)cc1	83.5%	82.3%	99.1%	95.1%	73.1%	68.1%	102%	95.5%
O=C(/C=C(/C=C/c1cccc2[nH]ccc12)OB(F)F)/C=C/c1cccc2[nH]ccc12	7.95% (active)	-19.5% (active)	-34.4% (active)	1.96% (active)	4.29% (active)	-84.7% (active)	-84.1% (active)	-17.3% (active)
Cc1ccc(Sc2nnc(/N=C3\C(=O)Nc4ccccc43)s2)cc1	107%	116%	103%	96.2%	101%	104%	116%	98.1%
CN(C)c1ccc(Nc2cc(-c3cccc(OC(F)(F)F)c3)nc3ccc(N4CCCC4)cc23)cc1	70.5%	-49.6% (active)	-73.6% (active)	-48.1% (active)	-14.7% (active)	-31.2% (active)	91.1%	-45.5% (active)
COc1ccc(-c2nc(SCC(C)C)nc(N/N=C\c3ccc(F)cc3)c2C#N)cc1	80.7%	89.9%	92.5%	67.9%	81.2%	60%	104%	97.4%
CCNc1nc(-c2ccc(Cl)c(OC)c2)c(-c2ccnc(NCCCNS(=O)(=O)c3ccc(Cl)cc3)n2)s1	37.4%	52%	24.8%	80.9%	66.3%	42.4%	102%	65.3%
CC(=O)Nc1nc2ccc(NS(=O)(=O)c3cccc4c(N(C)C)cccc34)cc2[nH]1	74.3%	61.3%	-28.6% (active)	38.7%	22.4%	62.2%	83.3%	55.1%
N#CC1=C(c2ccc(Cl)cc2)Nc2c(c(-c3ccc(Cl)cc3)nn2-c2ccccc2)C12C(=O)Nc1ccc(Cl)cc12 (stereo not drawn)	42.3%	31.7%	55.1%	54.8%	33.2%	26.1%	69.1%	27.7%
O=C(COc1ccc(-c2nc3ccccc3[nH]2)cc1)N=Nc1c(O)[nH]c2ccc(Cl)cc12	65.4%	110%	93.9%	40.6%	22.3%	47.2%	65.2%	15.3%
COC1C[C@H](O[C@@H]2C[C@H](O[C@@H]3C[C@H](O[C@@H]4C(=O)c5c(cc6cc(O[C@H]7C[C@@H](O[C@H]8C[C@@H](O)[C@H](O)C(C)O8)[C@H](O)C(C)O7)c(C)c(O)c6c5O)C[C@H]4C(OC)C(=O)[C@@H](O)[C@@H](C)O)OC(C)[C@H]3O)OC(C)[C@@H]2O)OC(C)[C@@H]1O (stereo partly drawn)	-4.81% (active)	-20.4% (active)	-62% (active)	9.73% (active)	4.52% (active)	4.82% (active)	-18.8% (active)	4.61% (active)
CS(=O)(=O)Nc1cc(-c2ccc3ncnc(Nc4ccc5c(cnn5Cc5ccccn5)c4)c3c2)cnc1Cl	18.5%	56.7%	77.5%	84.3%	36%	92.9%	80.4%	95.4%
Cc1nc2sc(C(=O)Nc3cccc(Cl)c3C)c(N)c2cc1C(=O)c1ccccc1	36.8%	7.58% (active)	-37.4% (active)	27%	11.1%	13.1%	7.04% (active)	13%
Cn1c(=O)c2c(nc(NC3=NS(=O)(=O)c4ccccc43)n2CC(=O)N2CCc3ccccc32)n(C)c1=O	91.3%	91.7%	101%	95.2%	103%	97.9%	96.9%	107%
c1cc2[nH]ncc2cc1-c1nc2ccc3[nH]ncc3c2c2c1CCCC2	4.77% (active)	12%	2.02% (active)	9.28% (active)	21.7%	0.11% (active)	13.8%	13.2%

Structure (SMILES)	growth (T-47D breast)	growth (BT-549 breast)	growth (MDA-MB-435 melanoma)	growth (SW-620 colon)	growth (MCF7 breast)	growth (HCT-116 colon)	growth (HCC-2998 colon)	growth (KM12 colon)
Clc1ccc(CNc2c3ccccc3nc3ccccc23)cc1	43.4%	70.9%	60.7%	31%	16%	15.7%	-10.2% (active)	35.6%
N#CCSc1nnc2n(Cc3ccccc3)c(=O)c3c4c(sc3n12)CCCC4	111%	98.7%	107%	109%	98.9%	92.7%	105%	101%
O=C(Cn1c(=O)sc2ccccc21)NNS(=O)(=O)c1ccccc1[N+](=O)[O-]	105%	116%	98.5%	103%	96.5%	107%	107%	99.9%
C=C(C)[C@@H]1CC[C@]2(C)[C@H](CC=C3[C@@H]4[C@H](C)[C@@H](C)CC[C@]4(CO)CC[C@]32C)[C@@]1(C)CCCN	-34.1% (active)	55.3%	-60.3% (active)	-74.8% (active)	0.962% (active)	-57.8% (active)	-93.3% (active)	-41.3% (active)
c1ccc(C2=NN[C@H](c3cn(-c4ccccc4)nc3-c3ccccc3)C2)cc1	43.5%	48.7%	67%	55.7%	74.4%	22.8%	64.6%	62.8%
CCCNC(=O)Oc1ccc(/C(=C(/C)Cc2ccc(OC)cc2)c2ccc(OCCCN(C)C)cc2)cc1	70.2%	91.6%	80.3%	97.1%	36.3%	59.5%	77.7%	84.1%
O=C(Nc1nc2ccc(F)cc2s1)c1cccnc1Nc1ccc(Cl)cc1	-0.413% (active)	31.8%	29.2%	49.8%	17.7%	14.2%	31.1%	31.3%
Cn1cc(-c2nonc2-c2c[nH]c3ccc(Br)cc23)c2cc(Br)ccc21	24.4%	76.8%	40.3%	55.9%	26.1%	22.7%	39.8%	22.8%
Cc1cc(=O)[nH]c2c(C#N)cnn12	99.6%	107%	104%	92.4%	93.2%	98.5%	101%	107%
O=C1Nc2ccc(Br)cc2/C1=N/c1n[nH]c(=S)s1	94.6%	121%	101%	97.1%	91.7%	103%	97.5%	95.5%
COc1ccc(-c2nnc3n(C)c(=O)c4ccccc4n23)cc1N	24.2%	31.2%	-19.6% (active)	20.3%	18.6%	20.2%	49.7%	28.3%
O=c1oc2ccc([N+](=O)[O-])cc2cc1Br	101%	112%	104%	98.1%	97.7%	105%	114%	107%
COC(=O)CNC(=O)[C@H](Cc1ccccc1)NCc1ccncc1	89.6%	96.4%	110%	102%	92.9%	100%	103%	103%
O=C1/C(=C/c2ccc(Cl)c(Cl)c2)CN(C(=O)C(Cl)Cl)C/C1=C\c1ccc(Cl)c(Cl)c1	-36.7% (active)	-58.5% (active)	-68.7% (active)	-71.5% (active)	-57.7% (active)	-92.5% (active)	-88.8% (active)	-71.2% (active)
CC(C)N1CN2C(=S)NC3C2N(C1)C(=S)N3C (stereo not drawn)	92.4%	124%	104%	101%	93%	105%	113%	94.4%
